Source: the supplement of paper PMC6897291

Tested on: U-2932
Assay: growth inhibition by drug plus 177Lu-lilotomab satetraxetan (1 - RLU/untreated control) (fraction); higher = stronger inhibition
Details: 10 nM; time (day): 5; 177Lu-lilotomab satetraxetan 1 ug/ml
In short: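 Growth inhibition was calculated from RealTime-Glo RLU against untreated no-drug wells. Values equal 1 − RLU/mean of 48 untreated no-drug wells per plate, read daily from day 3 after 1 h at 37°C. RIVA and U-2932 cells, with or without 18 h pretreatment by a radiolabelled anti-CD37 antibody conjugate (~600 MBq/mg; 0.5 µg/ml RIVA, 1 µg/ml U-2932), were washed and plated at 3,000 cells/well on compound-printed plates at 10/100 nM (RIVA) or 10/1,000 nM (U-2932).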

In order of rising “growth inhibition by drug plus 177Lu-lilotomab satetraxetan” value:
1. Cc1cc2c(C(C)C)c(O)c(O)c(C=O)c2c(O)c1-c1c(C)cc2c(C(C)C)c(O)c(O)c(C=O)c2c1O [Gossypol]  -0.0445
2. CN(C)CCN(C)CCc1ccc(Cl)c(Cl)c1  -0.00129
3. O=P1(N(CCCl)CCCl)NCCCO1 (configuration not stated) [Cyclophosphamide monohydrate]  0.0126
4. O=C(Oc1ccc([N+](=O)[O-])cc1)N1CCC(C(O)(c2ccc3c(c2)OCO3)c2ccc3c(c2)OCO3)CC1  0.0178
5. CCC1(c2ccc(N)cc2)CCC(=O)NC1=O (configuration not stated) [Aminoglutethimide (Cytadren)]  0.0252
6. Cn1cc(C2=C(c3cn(C4CCN(Cc5ccccn5)CC4)c4ccccc34)C(=O)NC2=O)c2ccccc21  0.0275
7. C[C@]12CCC(=O)C(O)=C1CC[C@@H]1[C@@H]2CC[C@]2(C)C(=O)CC[C@@H]12 [Formestane]  0.0406
8. CC(O)(CS(=O)(=O)c1ccc(F)cc1)C(=O)Nc1ccc(C#N)c(C(F)(F)F)c1 (configuration not stated) [Bicalutamide (Casodex)]  0.0445
9. N[C@@H](Cc1ccc(N(CCCl)CCCl)cc1)C(=O)O [Melphalan]  0.0541
10. N.N.[Cl][Pt][Cl] [Cisplatin]  0.0625
11. Cc1ccccc1-n1c(Cn2cnc3c(N)ncnc32)nc2cccc(C)c2c1=O  0.107
12. CC1=C2C[C@H]3[C@@H](CC=C4C[C@@H](O)CC[C@@]43C)[C@@H]2CC[C@]12O[C@@H]1C[C@H](C)CN[C@H]1[C@H]2C [Cyclopamine]  0.107
13. CC[C@@H](C(=O)[C@@H](C)[C@@H](O)[C@H](C)[C@@H]1O[C@@H]([C@@H](CC)C(=O)O)CC[C@@H]1C)[C@H]1O[C@]2(C=C[C@@H](O)[C@]3(CC[C@@](C)([C@H]4CC[C@](O)(CC)[C@H](C)O4)O3)O2)[C@H](C)C[C@@H]1C [Salinomycin (Procoxacin)]  0.126
14. O=C(O)c1nn(Cc2ccc(Cl)cc2Cl)c2ccccc12 [Lonidamine]  0.132
15. C=C1C[C@@H]2[C@H](CC[C@]3(C)C(=O)CC[C@@H]23)[C@@]2(C)C=CC(=O)C=C12 [Exemestane]  0.138
16. CC(=O)Nc1ccc(OC[C@](C)(O)C(=O)Nc2ccc([N+](=O)[O-])c(C(F)(F)F)c2)cc1 [Andarine (GTX-007)]  0.151
17. CC(C)[C@]12O[C@H]1[C@@H]1O[C@]13[C@]1(O[C@H]1C[C@H]1C4=C(CC[C@@]13C)C(=O)OC4)[C@@H]2O [Triptolide]  0.744
